These results are taken from PubChem BioAssay.

A word on the inhibition: it is the drop in the measured response relative to a control, in per cent.

Test [1] in a line: antimalarial activity against Dd2 strain (AID 2302;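 active = growth inhibition above 50% at the single 2 µM test dose, taken to imply half-maximal potency below 2 µM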;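 also: 0% = DMSO untreated growth and 100% = chloroquine plus artemisinin killed control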). Particulars: P. falciparum Dd2 in RBCs, LDH growth readout, 72 h; at 2 µM; hits give high values.
Test [2] in a line: HepG2 cytotoxicity, primary screen, cytotoxicity control for P. falciparum antimalarial project, cell-based, ATP luminescence (AID 2303;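 active = inhibition above 50%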;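 also: 0% = DMSO wells and 100% = digitonin-killed cells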). Particulars: HepG2 viability, 24-48 h, at 10 µM, hits give high values.
Test [3] concerns the target L-lactate dehydrogenase (Plasmodium falciparum (isolate CDC / Honduras)) (UniProt Q27743). Briefly: PfLDH activity inhibition – cell lysate, 3D7 strain, counter-screen for P. falciparum growth inhibition project (AID 2304).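 Also: 0% = vehicle and 100% = reference inhibitor.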 Particulars: P. falciparum 3D7 crude extract, LDH APAD/NBT absorbance; at 2 µM; hits give high values. For orientation: The purpose of a counterscreen is to sort out artefacts and off-target activity.

The nature of test [4]: inhibition of 3D7 malaria parasite growth – strain 3D7 (AID 2306).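 Also: 0% = DMSO wells and 100% = chloroquine plus artemisinin control wells.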 Conditions: P. falciparum 3D7 erythrocytic growth, LDH absorbance, 72 h; at 2 µM; hits give high values.
The target in test [5] is Calcium-dependent protein kinase 1 (Plasmodium falciparum (isolate 3D7)) (UniProt P62344). As to the kind of experiment: PfCDPK1 kinase inhibitors, biochemical, TCAMS library (AID 1159585; cut-off not given, nearly all actives have IC50 up to about 0.98 µM;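 also: inhibitors leave more ATP so luminescence rises with inhibition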). Particulars: recombinant PfCDPK1, Kinase-Glo ATP depletion luminescence.
In test [6] the target is Plasmodium falciparum protein kinase 6 (PK6, PF3D7_1337100) (UniProt Q8IDW1). Briefly: PfPK6 kinase inhibitors, biochemical, TCAMS library (AID 1159586). Particulars: recombinant PfPK6, Kinase-Glo ATP depletion luminescence.
Test [7] has as its target Protein kinase 7 (PK7), Plasmodium falciparum 3D7 (PF3D7_0213400) (UniProt Q7YTF7). As to the kind of experiment: inhibition of Plasmodium PK7 catalytic activity – biochemical, TCAMS antimalarial set, Kinase-Glo luminescence (AID 1159587). Conditions: recombinant PfPK7, Kinase-Glo ATP depletion luminescence.
Test [8] concerns the target Calcium-dependent protein kinase 4 (Plasmodium falciparum (isolate 3D7)) (UniProt Q8IBS5). Briefly: PfCDPK4 kinase inhibitors, biochemical, TCAMS library (AID 1159588; cut-off not given, nearly all actives have IC50 up to about 0.91 µM). Particulars: recombinant PfCDPK4, Kinase-Glo ATP depletion luminescence. For orientation: Kinase-Glo measures the ATP left after a reaction by luminescence.

The structures appear in SMILES notation. Values without a mark were called inactive. For some of these results: Measured potencies and affinities stand elsewhere. Active and inactive are the calls of the source. Unless noted, no rule for the calls is given here.

Protein kinase 7 (PK7), Plasmodium falciparum 3D7 (PF3D7_0213400), sequence (Q7YTF7 1-343): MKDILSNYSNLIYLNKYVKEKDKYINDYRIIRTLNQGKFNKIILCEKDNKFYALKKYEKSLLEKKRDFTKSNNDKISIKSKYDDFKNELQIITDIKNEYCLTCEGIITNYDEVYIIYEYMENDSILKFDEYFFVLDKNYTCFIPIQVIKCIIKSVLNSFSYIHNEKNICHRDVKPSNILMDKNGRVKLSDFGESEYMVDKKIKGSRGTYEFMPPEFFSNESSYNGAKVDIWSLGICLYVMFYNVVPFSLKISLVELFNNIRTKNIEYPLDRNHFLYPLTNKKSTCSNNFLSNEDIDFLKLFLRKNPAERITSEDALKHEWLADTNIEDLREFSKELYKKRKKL
Calcium-dependent protein kinase 1 (Plasmodium falciparum (isolate 3D7)), sequence (P62344 whole entry, looked up): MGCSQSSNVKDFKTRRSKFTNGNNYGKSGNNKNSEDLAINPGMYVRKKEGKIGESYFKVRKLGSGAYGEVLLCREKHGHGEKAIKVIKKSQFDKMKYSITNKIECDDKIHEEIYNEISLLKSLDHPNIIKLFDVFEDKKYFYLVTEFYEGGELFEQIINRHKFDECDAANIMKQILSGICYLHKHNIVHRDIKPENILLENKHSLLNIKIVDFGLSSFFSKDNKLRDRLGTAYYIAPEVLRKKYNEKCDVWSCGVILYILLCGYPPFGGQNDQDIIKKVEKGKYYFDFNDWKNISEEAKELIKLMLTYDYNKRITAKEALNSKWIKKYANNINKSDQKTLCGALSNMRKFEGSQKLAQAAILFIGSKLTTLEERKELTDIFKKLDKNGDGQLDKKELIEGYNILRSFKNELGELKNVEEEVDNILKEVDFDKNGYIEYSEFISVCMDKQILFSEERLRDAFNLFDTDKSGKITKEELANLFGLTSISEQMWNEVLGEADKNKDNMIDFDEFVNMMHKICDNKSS
Calcium-dependent protein kinase 4 (Plasmodium falciparum (isolate 3D7)), sequence (Q8IBS5 whole entry, looked up): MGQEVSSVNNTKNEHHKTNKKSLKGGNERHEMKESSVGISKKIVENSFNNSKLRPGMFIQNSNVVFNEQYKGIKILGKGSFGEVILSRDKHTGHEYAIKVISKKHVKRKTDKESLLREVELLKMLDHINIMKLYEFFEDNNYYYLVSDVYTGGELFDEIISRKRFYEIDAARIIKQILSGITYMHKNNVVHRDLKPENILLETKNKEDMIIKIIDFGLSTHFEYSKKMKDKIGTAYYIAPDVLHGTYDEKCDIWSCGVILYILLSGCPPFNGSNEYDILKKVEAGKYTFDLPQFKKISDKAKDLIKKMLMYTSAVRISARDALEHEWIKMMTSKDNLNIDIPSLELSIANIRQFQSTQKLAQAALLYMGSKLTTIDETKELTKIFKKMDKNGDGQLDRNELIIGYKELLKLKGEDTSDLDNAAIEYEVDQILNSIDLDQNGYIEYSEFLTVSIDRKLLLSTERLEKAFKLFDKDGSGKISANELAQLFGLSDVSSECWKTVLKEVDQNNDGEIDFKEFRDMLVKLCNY
Plasmodium falciparum protein kinase 6 (PK6, PF3D7_1337100), sequence (Q8IDW1 1-305): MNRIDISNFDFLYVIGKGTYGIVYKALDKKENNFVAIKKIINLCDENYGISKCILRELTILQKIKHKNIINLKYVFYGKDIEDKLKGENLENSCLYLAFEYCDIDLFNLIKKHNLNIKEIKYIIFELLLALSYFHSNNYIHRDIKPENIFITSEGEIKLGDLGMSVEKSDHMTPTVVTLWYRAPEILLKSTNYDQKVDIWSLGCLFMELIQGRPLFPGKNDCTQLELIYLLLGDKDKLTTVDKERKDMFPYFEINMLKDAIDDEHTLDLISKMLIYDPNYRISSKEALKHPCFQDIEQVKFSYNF
L-lactate dehydrogenase (Plasmodium falciparum (isolate CDC / Honduras)), sequence (Q27743 whole entry, looked up): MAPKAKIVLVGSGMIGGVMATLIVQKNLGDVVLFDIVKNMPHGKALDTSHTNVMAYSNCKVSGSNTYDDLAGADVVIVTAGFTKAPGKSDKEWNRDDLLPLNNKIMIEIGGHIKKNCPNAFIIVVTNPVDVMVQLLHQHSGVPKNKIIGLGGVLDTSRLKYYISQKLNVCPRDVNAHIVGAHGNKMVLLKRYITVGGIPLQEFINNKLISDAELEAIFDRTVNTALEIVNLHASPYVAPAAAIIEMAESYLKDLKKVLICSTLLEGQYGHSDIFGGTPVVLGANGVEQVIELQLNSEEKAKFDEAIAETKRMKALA

Turning to `Cc1cccc2[nH]c(-c3ccc(-c4ccc(CN5CCN(CCC#N)CC5)cc4)cc3)nc12`, the growth inhibition in test [1] is 27%; in test [4], 91% (active). Besides, the values for the inhibition in test [2] and in test [3] were 48% and 0%, respectively. Besides, the result in test [5], in test [6], in test [7] and in test [8] was inactive.
Consider `Nc1nc(N)c2c(ccc3nn(C4CCCC4)cc32)n1`, for which the figures for the growth inhibition in test [1] and in test [4] were 3% and 97% (active), respectively. In addition, the figures for the inhibition in test [2] and in test [3] were 44% and -1%, respectively. For the same molecule, the outcome in test [5], in test [6], in test [7] and in test [8] was inactive.
Consider `CCOC(=O)C(Oc1ccc2ccccc2c1)C(=O)OCC`, for which the growth inhibition in test [1] is 0%; in test [4], 98% (active). In addition, the inhibition in test [2] is 8%; in test [3], -4%. The result in test [5], in test [6], in test [7] and in test [8] was inactive.
Regarding `Nc1cccc(CNCc2ccc(-c3ccc(-c4nc5ccccc5[nH]4)s3)cc2)c1`, the growth inhibition in test [1] is 93% (active); in test [4], 100% (active). In addition, the inhibition in test [2] was 12%; in test [3] it was 4%. For the same molecule, the outcome in test [5], in test [6], in test [7] and in test [8] was inactive.
Turning to `CCc1cn2c3c(cc(C(=O)N[C@@H](Cc4ccccc4)[C@H](O)CNC4CC4)cc13)N(CC)S(=O)(=O)CC2`, the growth inhibition was 99% (active) in test [1] and 98% (active) in test [4]. Further, the inhibition was 13% in test [2] and -3% in test [3]. Further, the outcome in test [5], in test [6], in test [7] and in test [8] was inactive.
Consider `COc1ccc(CNC2Cc3ccccc3C2)cc1-c1ccc(S(=O)(=O)NCCN2CCCC2)cc1`, for which the figures for the growth inhibition in test [1] and in test [4] were 61% (active) and 101% (active), respectively. Further, the inhibition in test [2] is 40%; in test [3] it was -7%. Moreover, the outcome in test [5], in test [6], in test [7] and in test [8] was inactive.
As to `O=c1cc(NCCCNCc2cccc3c2OC(F)(F)O3)[nH]c2ccccc12`, the growth inhibition in test [1] is 15%; in test [4], 88% (active). For the same molecule, the results for the inhibition in test [2] and in test [3] were 4% and 7%, respectively. Further, the outcome in test [5], in test [6], in test [7] and in test [8] was inactive.
Turning to `FC(F)(F)c1cccc(CNC2CCN(CC3CCCCC3)CC2)c1`, the results for the growth inhibition in test [1] and in test [4] were 12% and 101% (active), respectively. The inhibition in test [2] and in test [3] was 0% in each case. Further, the outcome in test [5], in test [6], in test [7] and in test [8] was inactive.
On to `Cc1ccc(Nc2nccc(NCC(O)c3cccc(C)c3)n2)cc1` (stereo not given), for which the growth inhibition in test [1] was 23%; in test [4], 90% (active). Also, the results for the inhibition in test [2] and in test [3] were 22% and 0%, respectively. The result in test [5], in test [6], in test [7] and in test [8] was inactive.
Consider `O=[N+]([O-])c1cccc(S(=O)(=O)N2CCN(CC(O)COc3ccc(-c4ccccc4)cc3)CC2)c1` (stereo not given), for which the growth inhibition in test [1] was 32%; in test [4], 94% (active). For the same molecule, the inhibition is 11% in test [2] and 0% in test [3]. Besides, the outcome in test [5], in test [6], in test [7] and in test [8] was inactive.
As to `CC(C)c1ccc(Nc2nc(NCCc3cnc[nH]3)nc(NCc3ccccc3)n2)cc1`, the growth inhibition in test [1] was 2%; in test [4] it was 98% (active). Besides, the inhibition in test [2] is 1%; in test [3] it was -2%. The outcome in test [5], in test [6], in test [7] and in test [8] was inactive.
`CN1CCN(CC(=O)Nc2ccc(-c3cccc(-c4nc5ccc(C(F)(F)F)cc5[nH]4)c3)cc2)CC1`: the growth inhibition in test [1] is 93% (active); in test [4] it was 101% (active). Besides, the inhibition was 45% in test [2] and -5% in test [3]. Also, the result in test [5], in test [6], in test [7] and in test [8] was inactive.
With `CC(C)(C)c1ccc(S(=O)(=O)Nc2ccccc2N2CCOCC2)cc1`, the growth inhibition in test [1] was 60% (active); in test [4], 90% (active). In addition, the inhibition in test [2] is 11%; in test [3] it was 1%. The result in test [5], in test [6], in test [7] and in test [8] was inactive.
Take `O=C(NCCCCN1CCC(c2ccc3c(c2OCC(O)c2ccc(Cl)cc2)CCCC3)CC1)c1ccc(-c2ccc(C(F)(F)F)cc2)cc1` (stereo not given): the values for the growth inhibition in test [1] and in test [4] were 67% (active) and 89% (active), respectively. Further, the inhibition is 100% (active) in test [2] and -3% in test [3]. In addition, the outcome in test [5], in test [6], in test [7] and in test [8] was inactive.
Consider `C[C@H](Cc1ccc(CCc2ccc(C[C@@H](C)NC[C@H](O)c3cccc(Cl)c3)cc2)cc1)NC[C@H](O)c1cccc(Cl)c1`, for which the growth inhibition in test [1] was 92% (active); in test [4], 95% (active). In addition, the inhibition in test [2] was 100% (active); in test [3], 2%. The outcome in test [5], in test [6], in test [7] and in test [8] was inactive.
Turning to `CCN(CCCN1CCCCC1)c1cc(C)nc(Nc2ccc(C)cc2Br)n1`, the growth inhibition in test [1] is 27%; in test [4] it was 95% (active). The inhibition in test [2] is 49%; in test [3], 3%. Besides, the result in test [5], in test [6], in test [7] and in test [8] was inactive.
As for `CC(C)CN1CCCN(Cc2cccc(NC(=O)c3cc4ccccc4s3)c2)CC1`, the growth inhibition is 6% in test [1] and 87% (active) in test [4]. Moreover, the inhibition was 5% in test [2] and 0% in test [3]. Further, the result in test [5], in test [6], in test [7] and in test [8] was inactive.
As for `COc1ccc(Cn2c(Nc3cccc(C(F)(F)F)c3)nc3ccc(C(=O)NCCN4CCCC4)cc32)cc1Cl`, the growth inhibition in test [1] is 6%; in test [4] it was 100% (active). In addition, the inhibition is 14% in test [2] and 2% in test [3]. Besides, the outcome in test [5], in test [6], in test [7] and in test [8] was inactive.
Take `Cc1cnc(NCCc2ccc(F)cc2)nc1N[C@@H](CC(C)C)C(=O)Nc1ccccc1`: the figures for the growth inhibition in test [1] and in test [4] were 29% and 87% (active), respectively. For the same molecule, the figures for the inhibition in test [2] and in test [3] were 19% and -1%, respectively. Also, the outcome in test [5], in test [6], in test [7] and in test [8] was inactive.
As for `CCC(C)NCCC(c1ccccc1)c1ccccc1O` (stereo not given), the growth inhibition in test [1] is 74% (active); in test [4], 97% (active). Moreover, the inhibition in test [2] and in test [3] was 4% in each case. The result in test [5], in test [6], in test [7] and in test [8] was inactive.
